# ChEMBL document CHEMBL4513216, “Probing the Open Global Health Chemical Diversity Library for Multistage-Active Starting Points for Next-Generation Antimalarials” (ACS Infect Dis, 2020)
# Screen size: about 69,000 compounds; about 8,600 (12%) showed an effect of 50% or more. The full list was thinned out, with strong results kept by preference.
# System: Plasmodium berghei
# Experiment: Screen against P. berghei liver stage (PbLuc), transformed with Luciferase, at 10uM
# Assay type: functional, HepG2
# Details: tested at 10 uM
row,Structure (SMILES),INHIBITION
1,CC(C)COc1cncc(N2CCCC(CC(N)=O)C2)n1 (configuration not stated),4.82%
2,Cn1cccc1C(=O)N1CCCCC12CC(=O)N(c1cccnc1)C2 (configuration not stated),-80.2%
3,CCCc1nc(CN2CCOC(Cn3cccn3)C2)no1 (configuration not stated),-43.5%
4,Cc1ccnc(NC(=O)C2CCCO2)c1 (configuration not stated),62.3%
5,COC(=O)c1ccc(C)c(N2CCNC2=O)c1,34%
6,CN(C)CCN(C)S(=O)(=O)CC1CCOCC1,30.2%
7,Cc1ccnn1CCCNC(=O)C1CCN(S(C)(=O)=O)CC1,77.7%
8,CCN(Cc1cccc(-c2ccncc2)c1)S(N)(=O)=O,11.7%
9,COCCC(=O)N1CCCC1c1nccnc1Nc1ncccn1 (configuration not stated),33.7%
10,COC(=O)CNC(=O)c1ccn(-c2ccc(Cl)c(Cl)c2)n1,51.6%
11,CN(C(=O)NCc1nccn1Cc1ccccc1)C1CC1,46.4%
12,CC(C)NC(=O)CS(=O)(=O)Cc1coc(-c2ccc(F)cc2)n1,33.8%
13,Cc1ccc(CN(CCCn2ccnc2)Cc2cc(F)ccc2F)s1,88.1%
14,COCCN1CCOCC12CCN(Cc1ccn(C)n1)CC2,34.6%
15,Cc1cc(C(=O)N2CCCC(n3cccn3)C2)c(C)n1C1CC1 (configuration not stated),5.7%
16,CC(=O)N(Cc1ncc(C)o1)C1CCN(Cc2nnc(C3CC3)o2)C1 (configuration not stated),34.9%
17,Cc1nc(C)c(C(C)NCc2c(C(C)C)nn(C)c2N(C)C)s1 (configuration not stated),1.2%
18,C=C(C)CNCC1(O)CCCN(Cc2ccc(F)c(F)c2)C1=O (configuration not stated),41.7%
19,O=C1CC2(CCN(Cc3ccco3)C2)CN1c1ccc2c(c1)OCO2 (configuration not stated),78.8%
20,CC(C)c1nc(C(=O)N2CCc3ccccc3C2C(=O)O)cs1 (configuration not stated),6.61%
21,CC(C(=O)Nc1ccc(Cl)cn1)N1CCc2nn(C)c(=O)cc2C1 (configuration not stated),6.23%
22,CCn1cc2c(n1)CN(C(=O)c1ccncc1)CC2COCC1CC1 (configuration not stated),-30.1%
23,Cc1ccc(N2CCN(C3CCc4ccccc4C3)CC2)nn1 (configuration not stated),53.9%

row,Structure (SMILES),INHIBITION
1,COc1ccc(C(=O)N2CCCS2(=O)=O)cc1OC,5.03%
2,CN(Cc1nccn1C)C(CO)c1cccc(Br)c1 (configuration not stated),33.7%
3,CC(C)CN(CC(O)c1ccccc1)C(=O)Nc1nccs1 (configuration not stated),-10.9%
4,Cc1cc(C2CCCN2Cc2ccc(C(=O)Nc3nccs3)cc2)on1 (configuration not stated),7.97%
5,Cc1csc(CN2CC[C@H]3C[C@H](C)O[C@@H]3C2)n1,15.4%
6,O=C(Nc1ccc(-c2csnn2)cc1)N1CC[C@H](O)C1,-73.4%
7,Cn1cc(CN2CCC(Cn3cc(-c4ccccc4)nn3)CC2)cn1,48.8%
8,CC(C)Nc1ncnc2c1CCN(C(=O)NCc1cccnc1)CC2,-1.15%
9,COCC(=O)N1CCC2(CC1)NC(=O)c1ccccc12,46.7%
10,CC1c2ncc(Cn3cccn3)n2CCN1Cc1ccccn1 (configuration not stated),58.4%
11,OCCN1CCN(Cc2cc(Cl)cc3cccnc23)CC1,42.7%
12,O=C(c1ccno1)N1CC[C@@H]2O[C@@H](COCCN3CCCC3)CC[C@@H]21,28.4%
13,CN(Cc1ccc(-n2ccnc2)cc1)CC1CCCN1c1cccnn1 (configuration not stated),-12.1%
14,O=c1[nH][nH]cc1-c1ccnc(NCCCN2CCOCC2)n1,39.7%
15,O=C(c1cccc(C2CCNC2)c1)N1CCC(c2ccncc2)CC1 (configuration not stated),-19.1%
16,Cc1ccc(CN2CCc3c(COCC4CC4)nn(C)c3C2)s1,59.3%
17,c1ccc(OC2COC3(CCN(CC4CC4)CC3)C2)nc1 (configuration not stated),53.2%
18,O=C(NCc1ccccn1)C1=NN(c2ccccc2)C(=O)CN1,-170%
19,CCn1ncc(CN(C)C(=O)c2ccn(C)n2)c1C,30%
20,Cc1nnc(SCC(=O)NCC(c2ccccc2Cl)N(C)C)s1 (configuration not stated),-18.5%
21,Cc1ccc2c(n1)N(CCn1cccn1)CCN(C(=O)NC1CC1)C2,37.8%
22,COC(=O)c1cccc(C(=O)NCc2ccc3c(c2)CCCN3C)c1,34.7%
23,CCc1c(C)n(C)c2nc3ccccc3n2c1=O,-13.8%

row,Structure (SMILES),INHIBITION
1,O=C(COc1cccc2c1CCC2=O)NCc1ccccc1F,1.58%
2,COCCn1cc(CC(=O)Nc2c(C)nn(C)c2C)c2ccccc21,37.8%
3,Cc1ccccc1OCCN1CCN(Cc2cnn(CCO)c2)CC1,30.45%
4,O=C1C[C@H]2[C@@H](CCN2C(=O)c2ccccc2)N1CCN1CCOCC1,30.1%
5,CNC(=O)[C@@H](c1ccccc1)N1CCC[C@H]1C(=O)NCc1cccnc1,-1.12%
6,Cc1cc(-c2cnc(N3CCC(C(N)=O)CC3)nc2C(C)C)on1,77.1%
7,Cc1ncc(C(=O)N2CC[C@@]3(O)CCN(C(=O)N(C)C)C[C@H]3C2)cn1,37.8%
8,COCCN(C)Cc1ccc(OC)c(OC(F)F)c1,26.8%
9,Cn1cc(C(=O)NCc2cncc3c2CCN(S(C)(=O)=O)C3)cn1,38.5%
10,CC(C)(C)CC(=O)NS(=O)(=O)c1ccc(F)cc1C(F)(F)F,-15.5%
11,Cc1cnc2n1CCN(C)C21CCN(CC2CC2)CC1,12.1%
12,COc1cc(N(C)Cc2noc(CC(C)C)n2)ncn1,43%
13,CC1CCCN(C(=O)NCCCn2cncn2)C1 (configuration not stated),9.45%
14,CNC(=O)[C@@H]1COC[C@H]2CN(C(=O)c3ccc(C)c(C)c3)C[C@H]21,51.2%
15,CC(C)Nc1ncnc2c1CCN(Cc1ccoc1)CC2,-22.1%
16,CCOc1cncc(N2CCN(c3ccccc3F)CC2)n1,3.77%
17,CN1CC2(CCC(C(=O)O)CC2)Oc2ccccc2C1=O (configuration not stated),-4.35%
18,CC(=O)N(C)CC(=O)NCC1CCN(c2cc(Cl)ccc2C)C1 (configuration not stated),-23.7%
19,CNC(=O)Cc1coc(-c2ccc(F)cc2)n1,48.1%
20,CN1C(=O)C[C@@H]2[C@@H]1CCN2S(=O)(=O)Cc1ccccc1,26.8%
21,CC1c2ncc(COc3cccnc3)n2CCN1Cc1ccco1 (configuration not stated),54.8%
